For test [1], the system named is Wnt5a (protein binding on small-molecule microarray). Nature of the test: small molecules binding Wnt5a protein – biophysical, small-molecule microarray, 635/667 nm fluorescence, primary screen (AID 1142).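 Note: fluorescence read at 667 nm with signal to noise per printed feature.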 The settings on record: 635 nm fluorescence, higher = more signal.
Test [2] in a line: ATP-based viability of Huh7 replicon cells – cell-based, CellTiter-Glo luminescence, basal, 48 h, cytotoxicity control for HCV replication inhibitor project, primary screen (AID 1143).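 Note: Huh7 hepatoma cells carrying a hepatitis C replication reporter with no stimulus; test concentration not given here.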 Particulars: higher = more signal, called active from +8 up or from −8 down. On the technique in general: A replicon is a self-replicating genome or part of one, used to study replication in cells.

A short description of test [3]: Pseudomonas biofilm growth suppression – PAO1 strain, BacTiter-Glo luminescence, LB-PBS, primary screen (AID 1144). Particulars: P. aeruginosa PAO1 biofilm, 12 h, higher = more signal.
Test [4] in a line: basal CRE-LacZ reporter activity in PC12 – cell-based, unstimulated, primary screen (AID 1145). Particulars: no forskolin, luminescence, 4.5 h, higher = more signal, called active from +8 up or from −8 down.
Test [5] in a line: forskolin-driven CRE-LacZ activity in PC12 – cell-based, CRE-LacZ reporter, forskolin-stimulated, primary screen (AID 1146).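 Note: PC12 cells with 6xCRE LacZ reporter stimulated by forskolin 10 µM; beta-galactosidase reporter signal reflecting CREB driven transcription.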 Particulars: luminescence, 4.5 h, higher = more signal, called active from +8 up or from −8 down.
The target in test [6] is Streptavidin (Streptomyces avidinii) (UniProt P22629). Nature of the test: compounds binding control protein streptavidin – biophysical, small-molecule microarray, 635/667 nm fluorescence, artefact control for SMM compound annotation, primary screen (AID 1147).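 Note: signal reflects streptavidin binding to arrayed compounds as a control protein.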 Particulars: higher = more signal.
Sequence of Streptavidin (Streptomyces avidinii) (P22629 whole entry, looked up): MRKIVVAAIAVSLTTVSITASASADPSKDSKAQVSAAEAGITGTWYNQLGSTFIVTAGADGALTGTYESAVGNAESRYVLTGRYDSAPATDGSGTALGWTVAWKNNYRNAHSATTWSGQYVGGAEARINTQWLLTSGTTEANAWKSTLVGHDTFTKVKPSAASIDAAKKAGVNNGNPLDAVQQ
The nature of test [7]: probe aInhba binding on compound microarray – biochemical, small-molecule microarray, 635/667 nm fluorescence, primary screen (AID 1148).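 Note: score merges 667nm spot fluorescence with signal-to-noise for antibody binding to printed compounds.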 Particulars: higher = more signal.
The target in test [8] is Torsin-1A (Homo sapiens) (UniProt O14656). Nature of the test: TOR1A wild-type binding on microarray – cell lysate, small-molecule microarray, lysate, 635/667 nm, primary screen (AID 1149). Particulars: COS7 hTOR1A-WT lysate, 635 nm fluorescence, higher = more signal.
Sequence of Torsin-1A (Homo sapiens) (O14656 whole entry, looked up): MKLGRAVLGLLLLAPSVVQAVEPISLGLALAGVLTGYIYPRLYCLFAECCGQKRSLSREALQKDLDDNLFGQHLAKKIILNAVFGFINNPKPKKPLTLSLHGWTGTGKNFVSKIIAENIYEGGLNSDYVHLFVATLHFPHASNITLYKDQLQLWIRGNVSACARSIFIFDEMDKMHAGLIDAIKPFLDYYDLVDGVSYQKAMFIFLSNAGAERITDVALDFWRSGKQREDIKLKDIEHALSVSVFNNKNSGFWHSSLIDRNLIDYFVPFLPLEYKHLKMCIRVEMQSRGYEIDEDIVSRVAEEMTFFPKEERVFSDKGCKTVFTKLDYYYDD
Test [9] has the same target. As to the kind of experiment: torsin A mutant lysate binding on microarrays – cell lysate, small-molecule microarray, COS7 lysate, 635/667 nm fluorescence, primary screen (AID 1150).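 Note: score pools 667 nm emission and signal to noise measuring lysate protein binding.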 The settings on record: COS7 hTOR1A mutant lysate, 635 nm fluorescence, higher = more signal.
Test [10] concerns Sonic hedgehog protein (Shh). Nature of the test: Sonic hedgehog microarray binding compounds – biochemical, small-molecule microarray, 635/667 nm fluorescence, primary screen (AID 1151).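 Note: Shh protein binding to compounds spotted on small-molecule microarray slides; score combines spot fluorescence intensity with signal-to-noise across triplicate slides.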 The settings on record: 635 nm fluorescence, higher = more signal.

Active and inactive are the calls of the source. Unless noted, the rule behind the calls is not given here.

With `COCCOC(=O)N1C(=O)[C@@]2(c3cc(C#CCC(C(=O)OC)C(=O)OC)ccc31)[C@H](c1ccc(OCCO)cc1)N1[C@H](c3ccccc3)[C@H](c3ccccc3)OC(=O)[C@H]1[C@@H]2C(=O)NC[C@H](O)c1ccccc1`, the composite z-score in [1] is 0.354; in test [6], 0.521; in test [7], 0.281; in test [8], 1.72; in [9], 1.18; in test [10], 2.14. Besides, the z-score in test [2] was -1.84 (inactive); in test [3], -1.29 (inactive); in [4], -1.56 (inactive); in [5], -0.526 (inactive).

For `CC(C)C(O)C1C=CC2C(=O)N(C)C(=O)C2N1N1CCCCC1` (stereo not given), the composite z-score in [1] was -0.0226; in [6] it was 0.482; in test [7] it was -0.0704; in test [8], -0.0881; in test [9] it was 1.29; in test [10] it was 0.192. Also, the z-score in test [2] was 0.788 (inactive); in [3], -0.775 (inactive); in test [4], -0.133 (inactive); in test [5] it was 0.0399 (inactive).

As for `COCCOC(=O)N1C(=O)[C@@]2(c3cc(C#CC4(O)CCCCCC4)ccc31)[C@H](c1ccc(O)cc1)N1[C@H](c3ccccc3)[C@H](c3ccccc3)OC(=O)[C@H]1[C@@H]2C(=O)N1CCc2cc(OC)c(OC)cc2C1`, the composite z-score in test [1] was -0.445; in [6], -1.33; in test [7] it was -0.176; in [8], -0.576; in test [9] it was -0.0551; in test [10] it was -0.649. In addition, the z-score was -2.45 (inactive) in [2], -1.73 (inactive) in test [3], -1.7 (inactive) in test [4] and -0.805 (inactive) in test [5].

In the case of `[N-]=[N+]=NCc1ccccc1C[C@]1(C(=O)N2CCOCC2)N=C(c2ccc(OCCCO)cc2)O[C@H]1c1ccccc1`, the composite z-score in test [1] was 0.258; in [6], 0.981; in test [7], 0.0091; in [8] it was 0.0039; in test [9], 0.348; in test [10], -0.147. For the same compound, the z-score in test [2] was -5.35 (inactive); in test [3] it was -0.764 (inactive); in test [4] it was 0.391 (inactive); in test [5], -1.5 (inactive).

With `O=C1C2C=CC(C(O)CCc3ccccc3)N(Nc3ccccc3)C2C(=O)N1c1ccccc1` (stereo not given), the composite z-score in [1] is 0.742; in test [6], 2.32; in test [7], 0.372; in [8], 0.143; in test [9], 0.82; in test [10], -0.365. Besides, the z-score in test [2] was 0.267 (inactive); in test [3] it was -0.857 (inactive); in [4] it was 0.819 (inactive); in test [5] it was -0.0219 (inactive).

In the case of `O=C1OCC=C[C@H]2OC34C=CCN(c5ccc(Cl)cc5)C(=O)[C@H]3N(CCCO)C(=O)[C@@H]4[C@@H]12` (stereo not given in full), the composite z-score in [1] is -0.329; in test [6] it was -1.47; in [7] it was -0.15; in [8], 0.626; in [9] it was -2.06; in test [10], -0.629. Also, the z-score was -2.14 (inactive) in test [2], -0.288 (inactive) in test [3], 1.28 (inactive) in test [4] and 0.245 (inactive) in test [5].

With `COC(=O)[C@@]1(Cc2ccccc2)[C@H]2c3cc(C(=O)N(C)C)n(Cc4cc(F)c(F)c(F)c4)c3C[C@H]2CN1C(=O)c1ccccc1`, the composite z-score is 0.312 in [1]; 0.773 in test [6]; 0.681 in test [7]; 0.0663 in [8]; 0.12 in test [9]; -0.578 in test [10]. Further, the z-score in test [2] was -3.19 (inactive); in test [3] it was 0.301 (inactive); in test [4] it was 0.0109 (inactive); in test [5], -0.214 (inactive).

For the compound `CN(C)CCCCCCNC(=O)[C@@H]1C[C@@H]2C(=O)NCC(=O)N2[C@@H]1c1cccc(OCCO)c1`, the composite z-score in [1] stood at 1.21; in [6], 0.312; in [7] it was 0.105; in [8], 1.14; in test [9] it was 2.07; in [10] it was 1.64. Besides, the z-score was 0.105 (inactive) in test [2], -0.418 (inactive) in test [3], -0.549 (inactive) in test [4] and -0.832 (inactive) in test [5].

Turning to `C=CCNC(=O)[C@H]1[C@@H]2C(=O)O[C@@H](c3ccccc3)[C@@H](c3ccccc3)N2[C@@H](c2ccc(O)cc2)[C@]12C(=O)Nc1ccc(C#Cc3ccc(OC)cc3)cc12`, the composite z-score was 0.555 in test [1]; 0.252 in [6]; -0.0523 in test [7]; 0.11 in [8]; 0.117 in [9]; 0.667 in test [10]. In addition, the z-score in test [2] is -3.44 (inactive); in test [3], -0.182 (inactive); in test [4] it was -0.141 (inactive); in test [5], 0.468 (inactive).

`O=S(=O)(NCCCO)c1ccc(Br)cc1`: the composite z-score is 0.191 in [1]; 0.587 in test [6]; -0.024 in [7]; 0.729 in test [8]; 0.783 in [9]; 0.533 in test [10]. In addition, the z-score is -1.52 (inactive) in [2], -0.658 (inactive) in [3], -0.198 (inactive) in [4] and -0.472 (inactive) in test [5].

`CCCCN1CC=CC23O[C@@H]4C=CCCOC(=O)C4[C@H]2C(=O)N(CCCO)[C@@H]3C1=O` (stereo not given in full): the composite z-score is -0.148 in [1]; -0.614 in [6]; -0.176 in [7]; -0.387 in test [8]; -0.954 in test [9]; -0.278 in [10]. Further, the z-score in test [2] is -2.05 (inactive); in test [3], -1.19 (inactive); in test [4] it was -0.484 (inactive); in test [5], 0.46 (inactive).

In the case of `CN(C)CCCN1C(=O)[C@@]2(c3ccc([N+](=O)[O-])cc3)CC(=O)N(C3CCCCC3)[C@@H]2c2ccc(CO)cc21`, the composite z-score was 0.131 in test [1]; 0.161 in test [6]; -0.101 in [7]; -0.954 in [8]; -0.288 in [9]; -0.93 in test [10]. The z-score in test [2] is -1.79 (inactive); in [3], -1.09 (inactive); in [4], -0.464 (inactive); in [5], -0.477 (inactive).

In the case of `CC(C)N1C(=O)c2ccccc2[C@](C)(C(=O)NC2CC2)[C@@H]1c1ccc(CO)cc1`, the composite z-score in [1] was 0.204; in test [6], -0.166; in test [7], -0.2; in [8], 1.11; in test [9], 0.74; in [10], 0.889. The z-score is -0.997 (inactive) in [2], -0.723 (inactive) in test [3], 0.118 (inactive) in test [4] and 0.957 (inactive) in [5].

Regarding `CN1C(=O)C2C=CC(C(O)C=Cc3ccc([N+](=O)[O-])cc3)N(N3CCCCC3)C2C1=O` (stereo not given), the composite z-score in [1] is 1.32; in test [6], 2.09; in [7] it was 1.22; in [8], 0.704; in test [9] it was 0.451; in [10], 0.909. Besides, the z-score in test [2] is 0.795 (inactive); in test [3] it was 0.287 (inactive); in test [4], -0.519 (inactive); in test [5], 0.855 (inactive).

Values taken from PubChem BioAssay.
